Screening data deposited in PubChem BioAssay by National Center for Advancing Translational Sciences (NCATS).
Most compounds without a hit are left out; they make up all but 19% or so of the library.
TDP1 cell noCPT: qHTS for Inhibitors of human tyrosyl-DNA phosphodiesterase 1 (TDP1): qHTS in cells in absence of CPT; hit rate 15% among 420,000; DT40 Tdp1-/- hTDP1 cells, no CPT, ATP luminescence, 48 h; AID 686978, 2013; Potency, µM (highest dose often 46.2 µM), without a hit: at the highest dose activity change, negative = growth inhibition, hits mostly inhibitors; note: nearly all actives have a fitted effect of over 55% in size
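Cells were dispensed at 400 per well, compounds added by pin tool, plates incubated ≥48 hr at 37 °C, then CellTiter-Glo added for 30 min at room temperature before luminescence reading. Line: DT40 Tdp1-/- complemented with hTDP1; camptothecin omitted.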
KB-V1 MDR tox: qHTS assay for MDR1-selective chemotherapeutics: Primary screen using the drug-selected MDR subline cells KB-V1; KB-V1 MDR cells viability, CellTiter-Glo, 72 h; Potency, µM (titrated, usually from 46.1 µM), hits mostly cytotoxic; hit rate 3.4% among 400,000; AID 1347076, 2019; note: nearly all actives have a fitted effect of over 60% in size
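Drug-selected KB-V1 cells, grown in DMEM lacking phenol red with 10% FBS, receive compound titrations; after three days at 37 degrees C, surviving cell ATP is quantified by CellTiter-Glo luminescence and responses normalized and curve-fitted.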
HT1080NT lethal: qHTS for induction of synthetic lethality in tumor cells producing 2HG: qHTS for the HT-1080-NT fibrosarcoma cell line | hit rate 1.6% among 360,000 | HT-1080-NT fibrosarcoma viability, CellTiter-Glo ATP luminescence, 48 h | AID 686970, 2013 | Potency, µM (highest dose often 46.1 µM), for the others: at the highest dose activity, negative = less viability, usual class: cytotoxic;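 note: NT is the 2HG producing partner of a matched IDH1 knockdown line; 0% = DMSO-treated cells and -100% = media-only wells without cells; nearly all actives have a fitted effect of over 55% in size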
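HT-1080-NT; 750 cells/well; 5% FBS RPMI; 48 h compound, 37 degrees C; CellTiter-Glo luminescence; curve fitting and curve-class assignment.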
HT1080 IDH1KD tx: qHTS for induction of synthetic lethality in tumor cells producing 2HG: qHTS for the HT-1080-IDH1KD cell line. HT-1080 IDH1 knockdown viability, ATP luminescence, 48 h. Potency, µM (highest dose often 46.1 µM), for inactives: at the top dose activity, negative = toxicity, actives largely listed as cytotoxic. hit rate 2% among 360,000. AID 686971, 2013;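 note: 0% = DMSO wells and -100% = cell-free medium wells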
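Assay cells: HT-1080 with IDH1 knockdown, 750 per well, RPMI/5% FBS. Exposure: 48 h at 37 °C following 2 h pre-incubation. Read: CellTiter-Glo luminescence; fitted concentration-response, curve class assigned.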
DT40 TDP1 CPT: qHTS for Inhibitors of human tyrosyl-DNA phosphodiesterase 1 (TDP1): qHTS in cells in presence of CPT; chicken DT40 Tdp1-/-;hTDP1 cells + 20 nM CPT, ATP luminescence, 48 h; Potency, µM (highest dose often 46.2 µM), for inactives: at the highest dose activity change, negative = growth inhibition, hits mostly inhibitors; hit rate 12% among 420,000; note: nearly all actives have a fitted effect of over 55% in size
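Chicken DT40 Tdp1-/- cells stably complemented with human TDP1 were seeded at 400 cells/well in medium containing 20 nM camptothecin, exposed to pin-transferred compounds, and grown at 37 °C for at least 48 hr. Viability was read as ATP luminescence.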
KB-3-1 cytotox: qHTS assay for MDR1-selective chemotherapeutics: Primary screen using the parental adenocarcinoma cell KB-3-1; hit rate 1.4% among 400,000; AID 1347075, 2019; KB-3-1 viability, CellTiter-Glo ATP luminescence, 72 h; Potency, µM (titrated, usually from 46.1 µM), usual class: cytotoxic; note: nearly all actives have a fitted effect of over 60% in size
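Using CellTiter-Glo luminescence, growth of non-resistant KB-3-1 adenocarcinoma cells is assessed 72 h after pin-tool compound addition at 37 °C. Normalized responses across the concentration series yield fitted curves.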
* marks the source's active call; other numbers are inactive results; i = inactive; u = inconclusive; x = not tested or not shown. Calls come from the whole dose curve; as a rule, active = well fitted curve in the direction sought with a large enough effect; inconclusive = small, poorly fitted or top-dose-only effect, or another doubt; inactive = no such curve, though single readings can be large; an effect the other way counts as inactive or inconclusive. Unless noted, % is set by controls: 0 for no effect and ±100 for the full control effect; potency is the fitted concentration of half-maximal effect.

SMILES	TDP1 cell noCPT	KB-V1 MDR tox	HT1080NT lethal	HT1080 IDH1KD tx	DT40 TDP1 CPT	KB-3-1 cytotox
C[C@H](c1ccccc1)N1C[C@@H](COCc2ccccc2)Oc2cc(N3CCC[C@@H]3CO)ccc2S1(=O)=O	21µM*	u	-24%	u	u	i
Cc1[nH]c2ccccc2c1CCNC(=O)c1c(N)no[n+]1[O-]	-16%	u	-15%	-9%	17%	u
COc1cccc(NC(=O)CCc2nc(-c3ccccc3F)no2)c1	u	i	-23%	-1%	u	i
CCOc1ccc(S(=O)(=O)c2c(C(=O)c3ccc(C)c(C)c3)cnc3ccccc23)cc1	15µM*	i	x	x	16µM*	i
O=C(Nc1cc(-c2ccccc2)cs1)c1ccco1	15µM*	i	-7%	-10%	u	i
CCOc1ccc2nc(Cl)c(C3CC(c4ccc(OC)cc4)=NN3S(C)(=O)=O)cc2c1 (stereo unspecified)	16µM*	u	x	x	8.2µM*	i
Cc1ccc(CCNC(=O)CNS(=O)(=O)c2ccc3nc(C)sc3c2)cc1	11%	i	13%	-3%	5%	i
N#C/C(=C/c1cn(Cc2ccc(F)cc2)c2ccccc12)C(=O)Nc1cccc(Cl)c1	-28%	u	x	x	u	i
CCc1nnc(NC(=O)C23CC4CC(CC(C4)C2)C3)s1	-1%	i	-1%	1%	-11%	i
CC1=C(c2ccc(C)c(C)c2)S(=O)(=O)N=C1N1CCC(C(=O)Nc2ccc(Cl)cc2)CC1	15µM*	i	x	x	16µM*	i
Cc1ccc(-c2nn3c(C)nnc3s2)cc1N	0%	u	10%	2%	13%	u
Cc1cccc(NC(=O)CN2CCN(C(=O)CNC(=O)Cc3cccc4ccccc34)CC2)c1C	10µM*	i	-12%	-5%	23µM*	i
Cc1ccc(S(=O)(=O)N2CCCCC2CCNC(=O)C(=O)NC2CCCC2)cc1 (stereo unspecified)	21µM*	u	-7%	-17%	u	i
Cc1cc(C)nc(Nc2nc(C(N)Cc3ccc(F)cc3)cs2)n1 (stereo unspecified)	21µM*	u	u	13µM*	15µM*	u
Cc1ccc(/C=[N+](\[O-])c2ccc(N(C)C)cc2)c2nsnc12	16µM*	i	21µM*	-1%	7.3µM*	i
Nc1c(C(=O)Nc2ccc(Br)cc2)sc2nc(-c3ccncc3)ccc12	u	x	x	x	-20%	x
CCc1ccc(NC(=O)CN2CCCN(Cc3cccc(Cl)c3)S2(=O)=O)cc1	-21%	i	x	x	u	i
COc1cc2c(cc1OC)CN(C(=O)Cc1c(F)cccc1Cl)CC2	u	u	-3%	2%	-28%	i
O=C(O)c1nn(CC(=O)N2CCN(c3ncc(C(F)(F)F)cc3Cl)CC2)c(=O)c2ccccc12	16µM*	u	-13%	-27%	-25%	i
CCOCCCn1c(=N)c(C(=O)NC2CCCC2)cc2c(=O)n3cccc(C)c3nc21	21µM*	i	x	x	u	i
COc1cc(/C=C/C(=O)N2CCCN(C(=O)/C=C/c3cc(OC)c(OC)c(OC)c3)CC2)cc(OC)c1OC	u	i	9%	-1%	2%	u
CCOc1ccc2oc(C(=O)Nc3ccc(C)cn3)c(C)c2c1	18µM*	i	3%	8%	u	i
Cc1nccn1Cc1ccccc1	-2%	i	x	x	9%	i
CCN(c1ccccc1)c1nc(N)nc(C#N)n1	u	i	x	x	u	i
COc1ccc(/C=N/Nc2ccccn2)cc1OC	16µM*	i	5%	11%	u	i
SMILES	TDP1 cell noCPT	KB-V1 MDR tox	HT1080NT lethal	HT1080 IDH1KD tx	DT40 TDP1 CPT	KB-3-1 cytotox
COc1ccc(-c2cc(C(F)F)n3ncc(C(=O)NCCCN4CCCC4=O)c3n2)cc1	16µM*	u	-8%	11%	u	i
COc1ccc2sc(N(CCCN(C)C)C(=O)c3ccc(S(=O)(=O)N(C)Cc4ccccc4)cc3)nc2c1	15µM*	u	-9%	-3%	u	u
CCCCC(=O)Nc1ccc2nc(SCC(=O)N3CCCC3)sc2c1	21µM*	x	x	x	u	x
Cc1cccc(-n2nnnc2SCC(=O)NCC2(N3CCOCC3)CCCCC2)c1C	21µM*	u	2%	-3%	18µM*	i
CCC(=O)c1ccc(OCC(=O)Nc2ccccc2C(=O)N2CCCCC2)cc1	16µM*	i	-5%	0%	u	i
Cc1ccc(C(C)NC(=O)/C(C#N)=C\c2c(C)[nH]c3ccccc23)cc1 (stereo unspecified)	-22%	12µM*	u	u	u	i
C=CCN1C(=O)/C(=N/n2cnnc2)c2ccccc21	4.6µM*	i	1%	5%	5.8µM*	u
Cn1c(=O)c2c(-c3ccccc3)n(CCCO)cc2n(C)c1=O	-22%	i	x	x	-11%	i
CCOC(=O)NNc1ccc(N(CC)CC(C)O)nn1 (stereo unspecified)	-22%	x	x	x	-29%	x
Cc1ccc(-n2c(SCC(=O)N3CC(=O)Nc4ccccc43)nc3ccccc3c2=O)cc1C	-25%	i	-24%	-27%	u	u
COc1ccc(-c2cc(C)no2)cc1S(=O)(=O)Nc1cccc(CN2CCCC2)c1	0%	i	-42%	-19%	1%	i
CCN(CC)S(=O)(=O)c1ccc2oc(SCc3ccc(F)cc3)nc2c1	21µM*	u	-15%	-17%	u	u
O=C(N/N=C/c1c(O)ccc2ccccc12)Nc1ccccc1	15µM*	u	-8%	-10%	26µM*	u
